# Shown is part of a subset that was picked to be rich in the strongest signals.
# B1: Flo10 (Saccharomyces cerevisiae), P36170 (protein)
# chain: MPVAARYIFLTGLFLLSVANVALGTTEACLPAGEKKNGMTINFYQYSLKDSSTYSNPSYMAYGYADAEKLGSVSGQTKLSIDYSIPCNGASDTCACSDDDATEYSASQVVPVKRGVKLCSDNTTLSSKTEKRENDDCDQGAAYWSSDLFGFYTTPTNVTVEMTGYFLPPKTGTYTFGFATVDDSAILSVGGNVAFECCKQEQPPITSTDFTINGIKPWNADAPTDIKGSTYMYAGYYYPIKIVYSNAVSWGTLPVSVVLPDGTEVNDDFEGYVFSFDDNATQAHCSVPNPAEHARTCVSSATSSWSSSEVCTECTETESTSYVTPYVTSSSWSSSEVCTECTETESTSTSTPYVTSSSSSSSEVCTECTETESTSYVTPYVSSSTAAANYTSSFSSSSEVCTECTETESTSTSTPYVTSSSWSSSEVCTECTETESTSYVTPYVSSSTAAANYTSSFSSSSEVCTECTETESTSTSTPYVTSSSSSSSEVCTECTETESTSYVTPYVSSSTAAANYTSSFSSSSEVCTECTETESTSTSTPYVTSSSWSSSEVCTECTETESTSYVTPYVSSSTAAANYTSSFSSSSEVCTECTETESTSTSTPYATSSTGTATSFTASTSNTMTSLVQTDTTVSFSLSSTVSEHTNAPTSSVESNASTFISSNKGSVKSYVTSSIHSITPMYPSNQTVTSSSVVSTPITSESSESSASVTILPSTITSEFKPSTMKTKVVSISSSPTNLITSYDTTSKDSTVGSSTSSVSLISSISLPSSYSASSEQIFHSSIVSSNGQALTSFSSTKVSSSESSESHRTSPTTSSESGIKSSGVEIESTSTSSFSFHETSTASTSVQISSQFVTPSSPISTVAPRSTGLNSQTESTNSSKETMSSENSASVMPSSSATSPKTGKVTSDETSSGFSRDRTTVYRMTSETPSTNEQTTLITVSSCESNSCSNTVSSAVVSTATTTINGITTEYTTWCPLSATELTTVSKLESEEKTTLITVTSCESGVCSETASPAIVSTATATVNDVVTVYSTWSPQATNKLAVSSDIENSASKASFVSEAAETKSISRNNNFVPTSGTTSIETHTTTTSNASENSDNVSASEAVSSKSVTNPVLISVSQQPRGTPASSMIGSSTASLEMSSYLGIANHLLTNSGISIFIASLLLAIV
# What was measured:
# Test in all cases: glycan array binding signal (z-score within array); higher = stronger binding
# Details in all cases: glycan notation: IUPAC condensed, linker removed
# [1] = molecular target: Fuc(a1-2)Gal(b1-3)GalNAc(a1-3)[Fuc(a1-2)]Gal(b1-4)Glc
# In short: (§1)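 The Consortium for Functional Glycomics database supplied 3228 glycan arrays, of which those lacking an available protein sequence were dropped. The binding signal, a within-array Z-score, was averaged across arrays of the same protein sequence and across linkers. Negative scores can be read as non-binding.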
# [2] = molecular target: Fuc(a1-2)Gal(b1-3)GalNAc(a1-3)[Fuc(a1-2)]Gal(b1-4)GlcNAc
# In short: as §1
# [3] = molecular target: Fuc(a1-2)Gal(b1-4)[Fuc(a1-3)]GlcNAc(b1-2)Man(a1-3)[Fuc(a1-2)Gal(b1-4)[Fuc(a1-3)]GlcNAc(b1-2)Man(a1-6)]Man(b1-4)GlcNAc(b1-4)GlcNAc
# In short: as §1
# [4] = molecular target: Fuc(a1-2)Gal6S(b1-4)GlcNAc
# In short: as §1
# Fuc(a1-2)[Gal(a1-3)]Gal = molecular target: Fuc(a1-2)[Gal(a1-3)]Gal
# In short: as §1
# [5] = molecular target: Fuc(a1-2)[GalNAc(a1-3)]Gal(b1-3)GalNAc(a1-3)[Fuc(a1-2)]Gal(b1-4)GlcNAc
# In short: as §1
# [6] = molecular target: Fuc(a1-2)[GalNAc(a1-3)]Gal(b1-3)GlcNAc
# In short: as §1
# [7] = molecular target: Fuc(a1-2)[GalNAc(a1-3)]Gal(b1-4)GlcNAc(b1-2)Man(a1-3)[Fuc(a1-2)[GalNAc(a1-3)]Gal(b1-4)GlcNAc(b1-2)Man(a1-6)]Man(b1-4)GlcNAc(b1-4)GlcNAc
# In short: as §1
# [8] = molecular target: Fuc(a1-2)[GalNAc(a1-3)]Gal(b1-4)GlcNAc(b1-3)Gal(b1-4)GlcNAc
# In short: as §1
# [9] = molecular target: Fuc(a1-2)[GalNAc(a1-3)]Gal(b1-4)GlcNAc(b1-3)Gal(b1-4)GlcNAc(b1-3)Gal(b1-4)GlcNAc
# In short: as §1
# [10] = molecular target: Fuc(a1-2)[GalNAc(a1-4)]Gal(b1-4)GlcNAc
# In short: as §1
# Gal(a1-2)Gal = molecular target: Gal(a1-2)Gal
# In short: as §1
# [11] = molecular target: Gal(a1-3)Gal(b1-4)GlcNAc(b1-3)GalNAc
# In short: as §1
# [12] = molecular target: Gal(b1-3)GalNAc(a1-3)[Fuc(a1-2)]Gal(b1-4)Glc
# In short: as §1
# [13] = molecular target: Gal(b1-3)GalNAc(b1-4)[Neu5Ac(a2-3)]Gal(b1-4)Glc
# In short: as §1
# [14] = molecular target: Gal(b1-3)GlcNAc(a1-6)Gal(b1-4)GlcNAc
# In short: as §1
# [15] = molecular target: Gal(b1-3)GlcNAc(b1-3)Gal(b1-3)GlcNAc
# In short: as §1
# [16] = molecular target: Gal(b1-3)GlcNAc(b1-3)Gal(b1-4)GlcNAc
# In short: as §1
# [17] = molecular target: Gal(b1-4)GlcNAc(b1-2)Man(a1-6)[GlcNAc(b1-2)Man(a1-3)]Man(b1-4)GlcNAc(b1-4)GlcNAc
# In short: as §1
# [18] = molecular target: Gal3S(b1-4)[Fuc(a1-3)]Glc6S
# In short: as §1
# GalNAc(a1-3)GalNAc = molecular target: GalNAc(a1-3)GalNAc
# In short: as §1
# [19] = molecular target: GalNAc(a1-3)GalNAc(a1-3)Gal(a1-4)Gal(b1-4)GlcNAc
# In short: as §1
# Glc(a1-4)Glc = molecular target: Glc(a1-4)Glc
# In short: as §1
# [20] = molecular target: GlcNAc(b1-2)Gal(b1-3)GalNAc
# In short: as §1
# [21] = molecular target: GlcNAc(b1-2)Man(a1-3)[GlcNAc(b1-2)Man(a1-6)]Man(b1-4)GlcNAc(b1-4)GlcNAc
# In short: as §1
# [22] = molecular target: GlcNAc(b1-3)Gal(b1-4)GlcNAc
# In short: as §1
# [23] = molecular target: GlcNAc(b1-4)Gal(b1-4)GlcNAc
# In short: as §1
# Kdn(a2-3)Gal(b1-3)GalNAc = molecular target: Kdn(a2-3)Gal(b1-3)GalNAc
# In short: as §1
# Kdn(a2-3)Gal(b1-4)GlcNAc = molecular target: Kdn(a2-3)Gal(b1-4)GlcNAc
# In short: as §1
# [24] = molecular target: Man(a1-2)Man(a1-6)[Man(a1-3)]Man(a1-6)[Man(a1-2)Man(a1-2)Man(a1-3)]Man(b1-4)GlcNAc(b1-4)GlcNAc
# In short: as §1
binder,measurement,setting,value
B1,glycan array binding signal (z-score),[1],-0.704
same,glycan array binding signal (z-score),[2],0.044
same,glycan array binding signal (z-score),[3],-0.165
same,glycan array binding signal (z-score),[4],0.331
same,glycan array binding signal (z-score),Fuc(a1-2)[Gal(a1-3)]Gal,-0.579
same,glycan array binding signal (z-score),[5],1.12
same,glycan array binding signal (z-score),[6],-0.144
same,glycan array binding signal (z-score),[7],3.27
same,glycan array binding signal (z-score),[8],4.78
same,glycan array binding signal (z-score),[9],5.34
same,glycan array binding signal (z-score),[10],-0.76
same,glycan array binding signal (z-score),Gal(a1-2)Gal,3.67
same,glycan array binding signal (z-score),[11],-0.351
same,glycan array binding signal (z-score),[12],3.64
same,glycan array binding signal (z-score),[13],0.092
same,glycan array binding signal (z-score),[14],0.52
same,glycan array binding signal (z-score),[15],3.58
same,glycan array binding signal (z-score),[16],0.23
same,glycan array binding signal (z-score),[17],0.034
same,glycan array binding signal (z-score),[18],-0.042
same,glycan array binding signal (z-score),GalNAc(a1-3)GalNAc,0.641
same,glycan array binding signal (z-score),[19],1.74
same,glycan array binding signal (z-score),Glc(a1-4)Glc,-0.77
same,glycan array binding signal (z-score),[20],-0.768
same,glycan array binding signal (z-score),[21],-0.394
same,glycan array binding signal (z-score),[22],-0.536
same,glycan array binding signal (z-score),[23],-0.716
same,glycan array binding signal (z-score),Kdn(a2-3)Gal(b1-3)GalNAc,0.113
same,glycan array binding signal (z-score),Kdn(a2-3)Gal(b1-4)GlcNAc,-0.202
same,glycan array binding signal (z-score),[24],-0.712
